Rows were chosen to be rich in hits. Some 3.6% of all compounds tested hit in one or more screens of this group.
ClpP mod – qHTS Assay for Activators of ClpP. purified B. subtilis ClpP, FRET peptide cleavage, 20 min. ATP-dependent Clp protease proteolytic subunit (Bacillus subtilis (strain 168)), P80244. Potency, µM (highest dose often 57.5 µM). 1.9% of 340,000 active; active = well fitted falling curve with a large enough effect; inconclusive = small, poorly fitted or top-dose-only effect; inactive = no such curve, though single readings can be large or run the other way; note: the source files actives as falling curves though it sought activators and does not explain the sign; nearly all actives have a fitted effect of over 65% in size
Target sequence (P80244 whole entry, looked up): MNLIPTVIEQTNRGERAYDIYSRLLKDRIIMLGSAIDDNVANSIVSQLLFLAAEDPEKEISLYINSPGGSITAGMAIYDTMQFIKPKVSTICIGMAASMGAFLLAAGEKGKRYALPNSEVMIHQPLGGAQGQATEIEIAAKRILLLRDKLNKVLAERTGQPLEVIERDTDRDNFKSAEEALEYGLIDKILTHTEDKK
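FRET quenching reversal measured ClpP activation: 10 microg/mL B. subtilis ClpP at pH 8 with the FRET-FV decapeptide, read at 430 nm after 320 nm excitation. The 20-min minus 0-min signal was scaled between DMSO/no-enzyme wells and ADEP (5.8 microM final).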
TDP43 rescue – rescues yeast growth from TDP-43 toxicity | TDP-43 expressing yeast growth rescue, BacTiter-Glo, 24 h | Potency, µM (series often up to 46.1 µM), hits mostly activators | 1.8% of 410,000 active; note: nearly all actives have a fitted effect of over 50% in size
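Growth rescue of TDP-43-toxic yeast measured as ATP luminescence (BacTiter-Glo). Cells grown to mid-log in raffinose, induced in galactose at OD600=0.02, exposed to compound 24 hr at 30 deg C.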
aSyn yeast inh – alpha-synuclein toxicity inhibition in yeast; 0.14% of 370,000 active; Potency, µM (highest dose often 46.1 µM), actives largely listed as activators; Yeast expressing alpha-synuclein, growth rescue, BacTiter-Glo, 24 h; AID 652106; note: nearly all actives have a fitted effect of over 65% in size
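Rescue of yeast growth: cells expressing toxic alpha-synuclein, induced in galactose at OD600 0.02, incubated with compound 24 h at 30 C. ATP luminescence quantified growth; inhibitors of toxicity appear as activators.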
Abeta rescue – A-beta toxicity reversal in yeast. yeast expressing A-beta42, growth rescue, OD600, 48 h; response scale: 0% DMSO, 100% iron-clioquinol control. Potency, µM (doses to about 46.1 µM), hits mostly activators. 0.063% of 410,000 active; note: nearly all actives have a fitted effect of over 55% in size
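Growth rescue measured by 600 nm absorbance after 48 h yeast culture at 30 C with compound. Values normalized between DMSO and an equimolar ferric chloride plus clioquinol control.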
FUS suppressor – FUS proteinopathy suppression in yeast; 0.24% of 390,000 active; AID 1347120; S. cerevisiae FUS-expressing, growth rescue, OD600, 24 h; Potency, µM (series often up to 76.6 µM), hits mostly activators; note: nearly all actives have a fitted effect of over 55% in size
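Yeast expressing FUS under galactose induction, OD 0.005 in 2% galactose medium; compounds in a dilution series, 24 h at 30C. Growth rescue by absorbance at 600 nm; CP55940 positive control, DMSO negative.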
Mm-Cpn inhibitor – M. maripaludis TRiC chaperonin inhibition. 0.031% of 330,000 active. AID 504842. purified Mm-Cpn ATPase, ADP Transcreener TR-FRET. Potency, µM (titrated, usually from 76.9 µM), hits mostly inhibitors; note: nearly all actives have a fitted effect of over 80% in size
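ATPase turnover read by TR-FRET ADP competition (Eu cryptate antibody/ADP-d2, 665/590 nm): 10uM ATP final, 25nM Mm-CPN final, 30 min 37degC after 10-min compound preincubation, pH 7.4 Tris/KCl/MgCl2/DTT buffer.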
Large screens that a line does not name were inactive. Unless noted, calls come from the whole dose curve; as a rule, active = well fitted curve in the direction sought with a large enough effect; inconclusive = small, poorly fitted or top-dose-only effect, or another doubt; inactive = no such curve, though single readings can be large; an effect the other way counts as inactive or inconclusive.

O=C(CN1CCCC1)N/N=C/c1c(O)ccc2ccccc12	none
Cc1cc(SCC(=O)OCC(=O)N2CCN(C(=O)c3ccco3)CC2)c(C)cc1Br	none
Oc1c(Cl)cc(Cl)cc1/C=N/NC(=S)NC1CC2C=CC1C2 (stereo not given)	Abeta rescue inconclusive (no result: ClpP mod)
Cc1ccnc(NS(=O)(=O)Cc2ccccc2)c1	ClpP mod 39.8µM
COc1cc(OC)cc(C(=O)Nc2cc3c(cc2N2CCOCC2)n(C)c(=O)n3C)c1	none (no result: aSyn yeast inh, Mm-Cpn inhibitor)
CC(C)(C)n1nc(-c2ccc(Cl)cc2)c2c(N)ncnc21	aSyn yeast inh 2.5µM
Cc1cc[n+](-c2nc3ccccc3nc2[N-]S(=O)(=O)c2ccccc2)cc1	none (no result: FUS suppressor)
COc1cccc(CNC(=O)C(C)n2c(=O)cc(-c3ccccc3)c3c(C)nn(C)c32)c1 (stereo not given)	TDP43 rescue 22µM (no result: aSyn yeast inh, Mm-Cpn inhibitor)
Cn1cnc2c1c(=O)n(Cc1ccc(Cl)cc1Cl)c(=O)n2C	TDP43 rescue 22µM
COCCNc1nc(NCCOC)c2sc(-c3ccccc3)cc2n1	none (no result: Mm-Cpn inhibitor)
S=C(NCCc1ccc(Cl)cc1)NC1CCCCC1	Abeta rescue inconclusive
Cc1c(C(=O)NCc2cccnc2)oc2ccc(S(=O)(=O)N3CCC4(CC3)OCCO4)cc12	aSyn yeast inh inconclusive
Cc1ccc(/C=C/c2ccc(=O)n(Cc3ccccc3Cl)n2)cc1	ClpP mod 28µM
CCc1ccccc1Nc1ncnc2c1cnn2-c1ccc(C)cc1C	TDP43 rescue inconclusive, FUS suppressor inconclusive (no result: aSyn yeast inh, Mm-Cpn inhibitor)
COc1cc(OC)c(NC2(c3ccccc3)C(=O)c3ccccc3C2=O)cc1Cl	TDP43 rescue inconclusive (no result: Mm-Cpn inhibitor)
Cc1cc(F)ccc1S(=O)(=O)Nc1ccccc1C(=O)Nc1ccccc1-c1nc2ccccc2[nH]1	ClpP mod 32µM, Mm-Cpn inhibitor inconclusive
CCCC(=O)NCCc1cc2cc(C)c(C)cc2[nH]c1=O	ClpP mod 25µM
Cc1ccnc(NC(=O)Cc2ccc(-c3ccccc3)cc2)c1	TDP43 rescue 14.1µM
CCOC(=O)C1CCC(CN(Cc2cccc(Br)c2)S(=O)(=O)c2ccc(C)cc2)CC1 (stereo not given)	none (no result: aSyn yeast inh, Mm-Cpn inhibitor)
CCn1cc(C(=O)OCC(=O)Nc2ccccc2OC(F)F)c(=O)c2ccc(C)nc21	none (no result: ClpP mod)
O=C(NCCc1ccccc1)c1ccc(-c2ccc(F)c(F)c2)c2ccoc12	ClpP mod 35µM (no result: Mm-Cpn inhibitor)
COc1ccccc1NC1=C(Cl)C(=O)N(c2ccccc2)C1=O	TDP43 rescue 6.31µM (no result: FUS suppressor)
CC(C)(C)OC(=O)N1CCC(CC2CC(c3ccccc3)=NO2)(C(=O)O)CC1 (stereo not given)	TDP43 rescue 22µM (no result: Mm-Cpn inhibitor)
CCOc1ccc(NC(=S)N(CCc2c(C)[nH]c3ccc(C)cc23)Cc2ccco2)cc1	FUS suppressor 25.1µM
